Assay outcomes as filed in PubChem BioAssay.
Rows were chosen to be rich in hits. Some 2.3% of all compounds tested hit in one or more screens of this group.
Abeta yeast res – restores growth of yeast expressing A-beta42 peptide | Potency, µM (top dose mostly 46.1 µM), hits mostly activators | AID 1347071 | yeast expressing A-beta42, growth rescue, OD600, 48 h; response scale: 0% DMSO, 100% iron-clioquinol control | actives 0.063% (n = 410,000); also: nearly all actives have a fitted effect of over 55% in size
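Yeast growth medium received pinned compounds, then yeast cells expressing toxic A-beta were added; plates incubated at 30 C for 48 hr. Growth read as absorbance at 600 nm, normalized to DMSO and equimolar FeCl3 plus clioquinol controls.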
FUS suppressor – FUS proteinopathy suppression in yeast. S. cerevisiae FUS-expressing, growth rescue, OD600, 24 h. Potency, µM (series often up to 76.6 µM), hits mostly activators. actives 0.24% (n = 390,000). AID 1347120;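 also: plate controls were DMSO vehicle for no effect and reference control for full effect; nearly all actives have a fitted effect of over 55% in size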
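Toxicity suppression screen in FUS-yeast. Cells induced with 2% galactose, starting OD 0.005, treated 24hr at 30C with compounds at multiple final concentrations; growth by OD600.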
uPA generation – cell surface uPA generation inhibition. cell surface uPA generation assay, qHTS. Potency, µM (top dose mostly 38.3 µM), for inactives: at the top dose activity change, negative = inhibition, hits mostly inhibitors. actives 0.31% (n = 330,000). AID 540303; active = well fitted inhibition curve with a large enough effect; inconclusive = small, poorly fitted or top-dose-only effect; inactive = no such curve, though single readings can be large or run the other way; tested in mouse RAW 264.7 cells; also: % is scaled to controls: 0 for no effect and ±100 for the full control effect; nearly all actives have a fitted effect of over 55% in size
aSyn rescue – inhibitors of alpha-synuclein toxicity in yeast. actives 0.14% (n = 370,000). AID 652106. Yeast expressing alpha-synuclein, growth rescue, BacTiter-Glo, 24 h. Potency, µM (doses to about 46.1 µM), for inactives: at the highest dose growth rescue (activation), usual class: activators; also: % of control where 0% means no effect; nearly all actives have a fitted effect of over 65% in size
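Rescue of yeast growth: cells expressing toxic alpha-synuclein, induced in galactose at OD600 0.02, incubated with compound 24 h at 30 C. ATP luminescence quantified growth; inhibitors of toxicity appear as activators.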
Chronic BCR inh – blocks chronic active B-cell receptor signaling | ABC-DLBCL IkBa-CBG/CBR reporter, luminescence ratio, 4 h | AID 493014 | Potency, µM (series often up to 46.1 µM), for inactives: top-dose activity change, negative = inhibition, usual class: inhibitors | actives 0.05% (n = 340,000); active = well fitted inhibition curve with a large enough effect in the signal ratio, with a control signal flat, not every such curve was filed as active; inconclusive = small, poorly fitted or top-dose-only effect, or effect the other way, or a change in a side signal; the % refers to the signal ratio;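 also: plate controls were basal doxycycline-induced cells for no effect and cells given 10 µM MG132 for full effect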
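Cell line TMD8 (human ABC DLBCL), stably expressing tet-inducible CBG68-IkBa fusion and CBR; IMDM/0.5% FBS; cpd up to 46 uM; dox induction, 4 h, 37C/5% CO2; dual luminescence; green/red ratio; MG132 control.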
TDP43 rescue – TDP-43 toxicity inhibition in yeast | TDP-43 expressing yeast growth rescue, BacTiter-Glo, 24 h | AID 652104 | Potency, µM (series often up to 46.1 µM), without a hit: top-dose growth rescue (activation), actives largely listed as activators | actives 1.8% (n = 410,000); also: % of control where 0% means no effect; nearly all actives have a fitted effect of over 50% in size
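Readout is BacTiter-Glo luminescence of cell growth, so inhibitors register as activators. TDP-43-expressing yeast at OD600=0.02 in galactose medium, after raffinose pregrowth to mid-log, were incubated with compound for 24 hr at 30 deg C.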
Starred values were filed as active, the others as inactive; i = inactive; ? = inconclusive; nt = not tested or not shown; ! = not active in a repeat; [ ] = dose if it differs, or a comment. Unless noted, calls follow the shape of the dose curve; as a rule, active = well fitted curve in the direction sought with a large enough effect; inconclusive = small, poorly fitted or top-dose-only effect, or another doubt; inactive = no such curve, though single readings can be large; an effect the other way counts as inactive or inconclusive. Potency is read from the fitted curve at half-maximal effect.

SMILES | Abeta yeast res | FUS suppressor | uPA generation | aSyn rescue | Chronic BCR inh | TDP43 rescue
O=C(NCCc1csc(-c2cccc(F)c2)n1)c1ccccc1C(F)(F)F | i | i | nt | nt | nt | 18µM*
CCn1cc(C(=O)O)c(=O)c2cc(S(=O)(=O)N(C)C)ccc21 | i | i | nt | -1% | 1% | -17%
O=C(CCl)N1c2ccccc2Oc2ccc3ccccc3c21 | i | ? | -10% | -43% | nt | ?
Cc1cc(C)c(OCC(=O)Nc2nc(-c3ccccn3)cs2)c(C)c1 | i | ? | -3% | 13µM* | -5% | -14%
C[C@H](CO)N1C[C@H](C)[C@@H](CN(C)Cc2ccc(-c3ccccc3)cc2)Oc2c(NS(=O)(=O)c3ccccc3)cccc2C1=O | i | 22µM* | ? | 17% | 1% | 11%
O=C(NC(=S)Nc1cccc2cccnc12)c1cccs1 | i | i | -22% | 16µM* | 0% | 13%
Cc1ccc(Cn2ccnc2SCC(=O)Nc2nc3ccccc3s2)cc1 | i | ? | nt | nt | nt | 22µM*
O=C(NC(=S)Nc1ccccc1Br)C1CCCCC1 | i | nt | 4% | -23% | 10% | 16µM*
CN(c1ccc(Cl)cc1)c1cc(=O)n(C)c2ccccc12 | i | i | -11% | 4% | -7% | 16µM*
Cc1cc(C)cc(OCC(=O)OCC(=O)NCCC2=CCCCC2)c1 | i | i | -4% | 11% | 0% | -13%
CN(c1ccccc1)S(=O)(=O)c1ccc(NC(=S)NC(=O)C2CC2)cc1 | i | i | -3% | 1% | 3% | 18µM*
CC(OC(=O)c1cc(-c2cccnc2)nc2ccccc12)C(=O)Nc1ccc2ccccc2c1 (stereo unspecified) | i | 5.6µM* | 10% | 9% | 15% | -7%
CC1CCN(C(=O)c2cc(N3C(=O)C4C5CCC(C5)C4C3=O)ccc2Cl)CC1 (stereo unspecified) | nt | nt | nt | nt | 7% | nt
C=CCOc1c(Cl)cc(/C=N/O)cc1OC | i | i | -27% | -6% | ? | -4%
COc1ccc([C@H]2CC(=O)C=C(c3ccc4ccn(C)c4c3)C2)cc1 | i | i | -4% | 9% | 0% | -10%
O=C(Nc1ccccn1)N1CCOCC1 | i | i | 1% | -2% | -6% | 19%
Cc1ccc(S(=O)(=O)n2nccc2-c2c(-c3ccccc3)noc2C)cc1 | i | i | -8% | 1% | 17% | -13%
COc1ccc(NC(=O)C(c2ccc(OC)cc2)N(C)C(=O)Cc2cccs2)cc1 (stereo unspecified) | i | i | -4% | 11% | -1% | ?
CCN(CC)CCCNC(=O)C1c2ccccc2C(=O)N(C)C1c1ccc(OC)cc1 (stereo unspecified) | i | i | 3% | -4% | -8% | 22µM*
OCCSc1ccc2nnc(-c3ccccc3)n2n1 | nt | nt | nt | -2% | nt | nt
Cc1ccc(OCCCC(=O)ON=C(N)c2ccccc2C)cc1 | i | i | 12% | 12% | 6% | ?
CCOc1ccc(S(=O)(=O)Nc2ccc(O)c(Sc3ncn[nH]3)c2)cc1 | i | i | -4% | 3% | 0% | 0%
COc1ccc(Oc2nnnn2-c2ccccc2)cc1 | i | i | -4% | -6% | 8% | 11µM*
O=C(CS(=O)(=O)c1cccc2nsnc12)N1CCN(c2cccc(C(F)(F)F)c2)CC1 | i | i | nt | 14% | nt | 20µM*
CC1(C)Cc2c(c(N3CCOCC3)nc3snc(Br)c23)CO1 | i | i | -9% | 4% | ? | 16µM*
SMILES | Abeta yeast res | FUS suppressor | uPA generation | aSyn rescue | Chronic BCR inh | TDP43 rescue
Cc1c(C(=O)NCCc2ccc(Cl)cc2)sc2nc3n(c(=O)c12)CCC3 | i | i | 8% | 8% | 2% | ?
COc1cc2c(cc1OC)C(C(=O)NCCN1CCOCC1)C1c3ccccc3CCN1C2=O (stereo unspecified) | i | i | -1% | -3% | 1% | -12%
Cc1ccc(N2CCN(C(=O)C(=O)c3cccc([N+](=O)[O-])c3)CC2)cc1 | i | i | nt | -3% | nt | 16µM*
Cc1noc(/C=C/c2ccco2)c1S(=O)(=O)N1CCC(C(=O)NC(C)c2ccccc2)CC1 (stereo unspecified) | i | i | -29% | -2% | -1% | 0%
O=c1oc2ccccc2cc1-c1csc(Nc2nc3c(F)cccc3s2)n1 | i | nt | 3% | 1% | 2% | -3%
Clc1ccc(-n2nnc(-c3nccs3)n2)cc1Cl | i | i | -17% | -1% | 3% | ?
Cn1cccc1C(=O)OCC(=O)Nc1cc(C(C)(C)C)nn1-c1ccccc1 | i | i | -2% | 7% | -1% | 35µM*
COc1ccc(NC(=O)c2cc(-c3cc(F)ccc3OCC3CCCO3)n[nH]2)c(C)c1 (stereo unspecified) | i | ? | nt | -11% | nt | 13µM*
Cn1c(=O)n(-c2cccc(Cl)c2)c(=O)c2sc3ccccc3c21 | i | i | nt | nt | nt | 20%
O=C(Nc1ccccc1Cl)c1cc(C2CCCN(C(=O)CCCc3ccccc3)C2)on1 (stereo unspecified) | i | i | nt | 25% | nt | ?
Nc1cc([N+](=O)[O-])cc2oc(-c3ccccc3)cc12 | i | i | -2% | 11% | ? | 35µM*
COc1ccc(CC(=O)Nc2ccc(NC(=O)c3ccc(Br)cc3)cc2)cc1OC | i | i | 1% | 4% | -1% | 8%
COc1ccc(OCCCC(=O)ON=C(N)c2ccccc2Cl)cc1 | i | i | -3% | 4%[1.84 µM] | -7% | 10µM*
Cc1ccc(S(=O)(=O)N2CCOCC2)cc1C(=O)Nc1ccc2c(c1)OCCO2 | i | i | 8% | -5% | ? | -5%
Cc1ccc(C(=O)C2CCN(C(=O)c3ccc(C)cc3)CC2)cc1 | i | i | 7% | -7% | ? | 15%
O=C(Cc1cccs1)NNC(=S)NC(=O)c1ccco1 | 10µM* | i | -1% | ? | ? | ?
COc1ccc(CCC(=O)NCCc2csc(-c3cccc(C)c3)n2)cc1 | i | i | nt | nt | nt | ?
CC1CCCN(S(=O)(=O)c2ccc3c(c2)n(C)c(=O)c(=O)n3C)C1 (stereo unspecified) | i | i | 3% | -1% | -4% | 18%
O=C(NCc1ccc(Cl)c(Cl)c1)c1cc(C2CCCCN2C(=O)CCc2ccccc2)on1 (stereo unspecified) | i | ? | nt | ? | nt | 8%
O=C(Nc1ccc(Cl)c(C(F)(F)F)c1)N1CCCC(O)C1 (stereo unspecified) | i | i | 0% | 5% | 0% | -3%
Cn1cnc([N+](=O)[O-])c1S(=O)(=O)Oc1ccc(Cl)cc1 | i | i | -15% | -24% | nt | 3.2µM*
